Assay results from the supplement of paper PMC11417369.
± gives the standard deviation of the averaged measurements. Over roughly 25,000 sequences, “ln(normalized median fluorescence intensity)” has its median near 7.9; the highest 2% begin near 11. Only a selection was taken, and the highest values are over-represented in it overall.

What follows are sequences tested on PfAP2-I AP2 domain 3 (GST-tagged) (assay: gcPBM binding intensity (ln(normalized median fluorescence intensity)); higher = stronger DNA binding).
Method in brief: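 For binding intensity, the highest Masliner-normalised natural-log median intensity across replicate spots of either probe orientation was taken. Protein bound to the array was stained with Alexa488 anti-GST antibody and scanned at 488 nm. The protein, GST-tagged P. falciparum DNA-binding domains from E. coli at about 25 μg on average, had been applied for 1 h to an Agilent 4 × 180k array of primer-extended double-stranded 36-bp intergenic genomic probes and negative controls.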

Question: How did the “gcPBM binding intensity (ln)” value turn out when “TATATAGAAAACAAGGCATGCAAATAACAAATTGTG [TGCATGCA_site473]” was run?
Answer: The value was 8.32 ± 0.91.

Question: How did the “gcPBM binding intensity (ln)” value turn out when “TTAGTAAATACATTTGCACACATTATTTTTTAACAT [CACACA_site5448]” was run?
Answer: Its value is 9.36 ± 0.11.

Question: With “ATATATTTATTTTGTGCACACAACGCAAACCTTTTA [CACACA_site3508]” as the sequence, how does the “gcPBM binding intensity (ln)” value read?
Answer: Its value is 10.98 ± 0.092.

Question: How did the “gcPBM binding intensity (ln)” value turn out when “TATATATATATTTTTTGTACATATTATATAATATAC [XGTACX_site5187]” was run?
Answer: Its value is 9.025 ± 0.064.

Question: Which “gcPBM binding intensity (ln)” value does the source give for “ATATCGTGTGCATTAACACACATTTATTTGAATAAA [CACACA_site7162]” here?
Answer: The value was 10.9 ± 0.5.

Question: For ATATATATATATTTCGTGCACTGATAATATTATTTT, which “gcPBM binding intensity (ln)” value is on record?
Answer: The value was 11.2 ± 0.35.

Question: For “TTAATAATTAATTATAGTACACATTTATATTAATAA [XGTACX_site190]”, which “gcPBM binding intensity (ln)” value is on record?
Answer: The value was 7.915 ± 0.064.

Question: For “ATATATATATATATATGTACATACATACAATCATAT [XGTACX_site6410]”, which “gcPBM binding intensity (ln)” value is on record?
Answer: Its value is 9.38 ± 0.54.

Question: “ATTTTTAATATTATTACACACACTAATAAAAAAAAA [CACACA_site8265]” was tested. Which “gcPBM binding intensity (ln)” value did it give?
Answer: Its value is 7.96 ± 0.27.

Question: With “ATGCACTCATTGTGCACACGCATATTACGAAAAGAA [CACACA_site2638]” as the sequence, how does the “gcPBM binding intensity (ln)” value read?
Answer: Its value is 10.6 ± 0.18.

Question: “TTTTGATATAAATATTAGATTAATAAATAAAAAAAT [CACACA_negctrl_site1635]” was tested. Which “gcPBM binding intensity (ln)” value did it give?
Answer: The value was 7.8 ± 0.39.

Question: With “CATTTTTTTTTATAAATACACACGTACGGGTGCATA [CACACA_site1569]” as the sequence, how does the “gcPBM binding intensity (ln)” value read?
Answer: The value was 8.54 ± 0.54.

Question: With “ATACATACATATGTATGTACGTATGTATGTATGTAT [XGTACX_site3853]” as the sequence, how does the “gcPBM binding intensity (ln)” value read?
Answer: The value was 8 ± 0.2.

Question: With “GTTATAAACAAAATAAATATATGAATATATAATAAT [XGTACX_negctrl_site96]” as the sequence, how does the “gcPBM binding intensity (ln)” value read?
Answer: Its value is 7.46 ± 0.5.

Question: Which “gcPBM binding intensity (ln)” value does the source give for “ATGTATGCAAAAATGGTGCATATTAAATGTATAACA [GTGCAC_site9722]” here?
Answer: Its value is 10.8 ± 0.49.

Question: How did the “gcPBM binding intensity (ln)” value turn out when “GTATATATCTAAAAATATATATATATATATATATAT [CACACA_negctrl_site788]” was run?
Answer: Its value is 9.37 ± 0.72.

Question: “TTATATGCATAAAAAGGTACACATATATAAATAAAT [XGTACX_site6894]” was tested. Which “gcPBM binding intensity (ln)” value did it give?
Answer: Its value is 8.23 ± 0.4.

Question: “TATAAATTTATAAATAGTACATATATTTATATATAT [XGTACX_site6433]” was tested. Which “gcPBM binding intensity (ln)” value did it give?
Answer: Its value is 8.12 ± 0.64.

Question: For “TTATGTTCTTAATGCACACTTATAAGTATCTTATAA [CACACA_site1394]”, which “gcPBM binding intensity (ln)” value is on record?
Answer: The value was 10.99 ± 0.028.

Question: For “AATAAAAAAAAATGCACACATATATATATATATATA [CACACA_site2421]”, which “gcPBM binding intensity (ln)” value is on record?
Answer: The value was 9.67 ± 0.52.

Question: How did the “gcPBM binding intensity (ln)” value turn out when “TTCATAATAAAAAGGTGTACATATATATATATATAT [XGTACX_site2829]” was run?
Answer: Its value is 9.71 ± 0.2.

Question: For “ATATATATATTAAAGGTGCACAAATAAATATATACA [GTGCAC_site9532]”, which “gcPBM binding intensity (ln)” value is on record?
Answer: The value was 11.54 ± 0.035.

Question: How did the “gcPBM binding intensity (ln)” value turn out when “TAAATAAAAAAAAAAAGTACATACATACAAACATAT [XGTACX_site4427]” was run?
Answer: Its value is 7.79 ± 0.47.

Question: “ATAACAAAATGAAGAGTGCATTACCAAGTGGGTAAA [GTGCAC_site9450]” was tested. Which “gcPBM binding intensity (ln)” value did it give?
Answer: Its value is 10.93 ± 0.014.

Question: How did the “gcPBM binding intensity (ln)” value turn out when “TATATATATATCAAGTGTACTTGTGTTTGTAATATT [XGTACX_site8854]” was run?
Answer: Its value is 9.165 ± 0.049.

Question: How did the “gcPBM binding intensity (ln)” value turn out when “AATATATAAATTAATACATGCACATATAGAAAGGGA [TGCATGCA_site472]” was run?
Answer: The value was 8.7 ± 0.52.

Question: With “TCGTAAACTTTATGCACACACATATACATATTTCAT [CACACA_site739]” as the sequence, how does the “gcPBM binding intensity (ln)” value read?
Answer: The value was 10.2 ± 0.53.

Question: Which “gcPBM binding intensity (ln)” value does the source give for “AAAAAAAAAAAACACACACACACACCCAAATATATA [CACACA_site150]” here?
Answer: The value was 7.91 ± 0.2.

Question: Which “gcPBM binding intensity (ln)” value does the source give for “TTAAAAGTTATGGATACACACATATAAATATAGATT [CACACA_site7175]” here?
Answer: Its value is 7.57 ± 0.42.

Question: How did the “gcPBM binding intensity (ln)” value turn out when “TGCATTATTTACAAGGTGCGTTACAAATGTGTAACA [GTGCAC_site9442]” was run?
Answer: The value was 11.3 ± 0.88.

Question: For “ATATATATATATGAAAGTACACATCTATTTTTTCTT [XGTACX_site6059]”, which “gcPBM binding intensity (ln)” value is on record?
Answer: The value was 9.29 ± 0.18.

Question: With “TAAATATTTTTAGATGCATGCAATAATTACCCAAAG [TGCATGCA_site636]” as the sequence, how does the “gcPBM binding intensity (ln)” value read?
Answer: The value was 8.15 ± 0.78.

Question: With “AAATATTACATTTGTTAAATAATATGTTATACATAA [XGTACX_negctrl_site484]” as the sequence, how does the “gcPBM binding intensity (ln)” value read?
Answer: The value was 7.32 ± 0.54.

Question: “TATTATATAATAAAAATTATTATTATTTGTATAAAT [CACACA_negctrl_site195]” was tested. Which “gcPBM binding intensity (ln)” value did it give?
Answer: Its value is 7.21 ± 0.42.

Question: For “AAAAAAAAAAAAAGCACACATATAAATATGAATAAA [CACACA_site1393]”, which “gcPBM binding intensity (ln)” value is on record?
Answer: Its value is 8.39 ± 0.085.

Question: With “ACATATACAAGACACACACACAACGTTTTAATAAAT [CACACA_site7017]” as the sequence, how does the “gcPBM binding intensity (ln)” value read?
Answer: The value was 8.12 ± 0.46.

Question: “TACACCCATAGACACACACACACGCATAAAAAAAAA [CACACA_site8428]” was tested. Which “gcPBM binding intensity (ln)” value did it give?
Answer: The value was 8.36 ± 0.34.

Question: “CATAATATTAAATCAGTGCAAATATACAGAATAAAT [GTGCAC_site9786]” was tested. Which “gcPBM binding intensity (ln)” value did it give?
Answer: Its value is 10.1 ± 0.17.

Question: For “AAATATTTATAGGTTTGTACTTATAAATAAAAAAAA [XGTACX_site7360]”, which “gcPBM binding intensity (ln)” value is on record?
Answer: Its value is 7.83 ± 0.41.

Question: “TTTTATGCATGTGAAGTGCAAAATAAAAAATAAAAT [GTGCAC_site9612]” was tested. Which “gcPBM binding intensity (ln)” value did it give?
Answer: Its value is 10.8 ± 0.4.

Question: How did the “gcPBM binding intensity (ln)” value turn out when “CAATATTATAGATATACACACATAATGTGTAAAAAC [CACACA_site6631]” was run?
Answer: The value was 7.87 ± 0.79.

Question: “TACATATTGATATATACACACAAAAAAATAAATTCT [CACACA_site6198]” was tested. Which “gcPBM binding intensity (ln)” value did it give?
Answer: The value was 7.61 ± 0.54.

Question: Which “gcPBM binding intensity (ln)” value does the source give for “ATTATATATATTTATGCACACAAAATATATTATATA [CACACA_site9244]” here?
Answer: The value was 9.78 ± 0.3.

Question: For “TTAGTTTATTGGTACTGTACTTTTTTTTTCTCCATT [XGTACX_site8618]”, which “gcPBM binding intensity (ln)” value is on record?
Answer: The value was 8.02 ± 0.33.

Question: Which “gcPBM binding intensity (ln)” value does the source give for “AAATGAAATAAAATCATATATTTATAATTATTATAA [TGCATGCA_negctrl_site612]” here?
Answer: Its value is 7.27 ± 0.41.
